Source: PubChem BioAssay AID463173 (ICCB-Longwood Screening Facility, Harvard Medical School, 2010)
The whole screen tested about 52,000 compounds, of which about 4,300 (8.3%) were called active. This excerpt belongs to a sample that is enriched for actives. Values without a mark were called inactive. Cut-off read from the data, not from the text of the source: active = survival mostly below about 52% (no sharp cut-off); inactive = mostly above about 56%.

The compounds below were run on DeltatarO mutant (assay: S. aureus survival, RN4220 and DeltatarO strains – OD600, teichoic acid synthesis inhibitors, primary screen (AID 463173)). Conditions: S. aureus RN4220 wild type/DeltatarO growth, OD600, 18 h, hits give low values, screened at 18.75 µg/mL (by protocol).
`Cc1nnc(SCc2cc(=O)c3ccccc3[nH]2)s1` was tested, and the survival was 125%.
With `CC(C)COC(=O)Nc1ccc2c(c1)OCO2` the survival was 62%.
In the case of `COCCNS(=O)(=O)c1ccc(S(=O)(=O)N2CCCCC2)cc1`, the survival is reported as 103%.
For `CCCOc1ccccc1Cn1c(=O)sc2ccccc21`, the survival was -2% (active).
Work on `Cc1ccccc1Nc1c(-c2ccccc2)nc2cccc(C)n12` yielded a survival of 98%.
With `COc1ccc2c(Sc3ccccc3)c(C(=O)NCCc3ccc(Cl)cc3)[nH]c2c1` the survival was 98%.
Work on `COc1ccc(-c2cc(NCc3ccc(F)cc3)n3cnnc3n2)cc1` yielded a survival of 61%.
Work on `C=CCNC(=O)CN1CCC(n2nnc3cc(C(F)(F)F)ccc32)CC1` yielded a survival of 79%.
`COCCCNC(=O)CSc1nc2cc3c(cc2c(=O)n1CCCC(=O)NCc1ccc(OC)cc1)OCO3` was tested, and the survival was 83%.
In the case of `CCOC(=O)c1ccc(NC(=O)c2c(-c3c(F)cccc3Cl)noc2C)cc1`, the survival is reported as 59%.
Compound `Cc1ccc2nc(N3CCN(C(=O)C4COc5ccccc5O4)CC3)sc2c1` (configuration not stated) has a survival of 89%.
With `CC1CN(C(=O)N2CCC(C(=O)NC3CCCCCC3)CC2)c2cc(Cl)ccc2O1` (configuration not stated) the survival was 61%.
`Cc1ccccc1-c1nc(CN2CCCC(C(=O)NCc3ccc(Cl)cc3)C2)c(C)o1` (configuration not stated) was tested, and the survival was 61%.
For `Cc1cc(C)cc(Nc2cc(C(=O)NCCCN(Cc3ccccc3)C(C)C)c3ccccc3n2)c1`, the survival was -4% (active).
`C=C(C)CSc1nc2sc3c(c2c(=O)n1-c1ccccc1)CCC(C)C3` (configuration not stated) showed a survival of 84%.
For `COc1ccccc1NC(=O)N1c2ccccc2Sc2ccccc21`, the survival was -6% (active).
Compound `Cc1ccc(NC(=O)c2oc3ccc(S(=O)(=O)N4CCCCC4)cc3c2C)c(C)c1` has a survival of 79%.
Work on `CCCCSC1=NC(C)(C)CC(C)O1` (configuration not stated) yielded a survival of 79%.
In the case of `CN(CC(=O)O)Cc1nc2ccccc2[nH]1`, the survival is reported as 103%.
`CCOC(=O)C1CCN(C(=O)c2ccc3c(c2)sc2nc(-c4ccc(OCC)cc4)cn23)CC1` was tested, and the survival was 69%.
`COc1ccccc1N1CCN(c2cc(C)nc3nncn23)CC1` gave a survival of 81%.
`NC(=O)CSc1ncnc2c1cnn2-c1ccccc1` gave a survival of 82%.
For `COCCCNC(=O)CSc1nc2nc(C)c(Cc3ccccc3Cl)c(C)n2n1`, the survival was 61%.
`CCOc1ccccc1NC(=O)c1cn(C2CCCC2)c(=O)c2c1c1ccccc1n2C` was tested, and the survival was 122%.
`CSc1ncc(Cl)c(C(=O)Nc2ccc(S(=O)(=O)N3CCC(C)CC3)cc2)n1` gave a survival of 62%.
For `O=C(C1CCN(c2ncnc3c2nc2n3CCCCC2)CC1)N1CCN(c2ccc(Cl)cc2)CC1`, the survival was 81%.
`COc1ccc(CNC(=O)c2nc(SCc3ccc(C)cc3)ncc2Cl)cc1` gave a survival of 67%.
With `COc1ccccc1CNc1ccc(-c2nc(-c3ccccc3C)no2)cc1[N+](=O)[O-]` the survival was 91%.
`COC(=O)C1CCN(S(=O)(=O)c2cc3c4c(c2)CC(=O)N4CCC3)CC1` was tested, and the survival was 37% (active).
In the case of `CCOc1ccccc1CN1CCc2nc(N3CCN(C)CC3)ncc2C1`, the survival is reported as -2% (active).
`Cc1ccccc1Nc1c(-c2cccnc2)nc2ccc(Cl)cn12` gave a survival of 92%.
For `COc1cccc(CNC(=O)C2CCCN(S(=O)(=O)c3cn(C)cn3)C2)c1` (configuration not stated), the survival was 75%.
For `O=C(Cn1nc(C(F)(F)F)c2c1CCCC2)Nc1ccc(F)c(Cl)c1`, the survival was 62%.
With `Cc1ccc(-c2nnc(SCc3ccccc3C)o2)cc1` the survival was -5% (active).
`CCc1ccc(NC(=O)c2cnn(-c3ccccc3)c2-n2cccc2)cc1` was tested, and the survival was 31% (active).
`Cc1ccc2ncc(C(=O)c3ccc(C)c(C)c3)c(S(=O)(=O)c3ccccc3)c2c1` gave a survival of 70%.
For `O=c1oc2ccccc2cc1-c1cn2cc(Cc3ccc(F)cc3)sc2n1`, the survival was 128%.
`COc1ccc2c(c1)c1c(c(=O)n(-c3ccccc3C)c(=O)n1CC(=O)NCc1ccc(C)cc1)n2C` was tested, and the survival was 75%.
`O=S(=O)(Nc1ccc(O)cc1)c1cccs1` showed a survival of 83%.
In the case of `CC(=O)N1CCc2c(sc3nc(SCC(C)C)n(-c4ccc(C)c(Cl)c4)c(=O)c23)C1`, the survival is reported as 45% (active).
Work on `COc1ccc(NC(=O)c2sc3nc(-c4cc5cccc(OC)c5oc4=O)[nH]c(=O)c3c2C)cc1` yielded a survival of 46%.
In the case of `CCCCN(C)C(=O)c1ccc2c(c1)N(Cc1ccc(F)cc1)C(=O)c1ccccc1S2(=O)=O`, the survival is reported as 118%.
In the case of `O=C1Nc2ccccc2Oc2cc(Oc3cccc(Cl)c3)ccc21`, the survival is reported as 46%.
In the case of `CCOc1ccc2c(c1)c(=O)c(S(=O)(=O)c1ccc(F)cc1)cn2CC(=O)Nc1ccccc1C`, the survival is reported as 96%.
`CCOc1ccc(-c2nnc(Nc3ccc(S(N)(=O)=O)cc3)c3ccccc23)cc1` showed a survival of 56%.
In the case of `COc1ccc(-n2nnnc2SCC(=O)NCCc2ccccc2)cc1`, the survival is reported as 53%.
`CCOC(=O)C1CCCN(S(=O)(=O)c2ccc(N3CCCCS3(=O)=O)cc2)C1` (configuration not stated) gave a survival of 55%.
